Test results published in PubChem BioAssay (NCI).
This is part of a sample that, as a whole, favours compounds with a hit. Of some 79,000 tested, about 15% had one in any assay. Activity calls are given as the source filed them. Rule as the data show it: active = growth inhibition above about 70%; inactive = the rest.

Tests used:
[1] = NCI Yeast Anticancer Drug Screen. Data for the rad50 strain (AID 155);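 also: 0% = growth of vehicle-only cultures of the same strain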; conditions: S. cerevisiae rad50 strain growth inhibition; at 50.0 µM; stronger effect = higher value
How it was run: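 DNA repair mutant yeast, compound exposure, growth read-out; inhibition is taken relative to vehicle.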

[2] = NCI Yeast Anticancer Drug Screen. Data for the mec2-1 strain (AID 157); conditions: S. cerevisiae mec2-1 strain, at 50.0 µM, stronger effect = higher value
How it was run: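 Vehicle-treated cultures served as reference for growth inhibition of compound-exposed mec2-1 yeast.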

[3] = NCI Yeast Anticancer Drug Screen. Data for the sgs1 mgt1 strain (AID 161);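 also: 0% = growth of cultures given vehicle only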; conditions: S. cerevisiae sgs1 mgt1 strain, at 50.0 µM, stronger effect = higher value
How it was run: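 Inhibition of yeast growth, normalised to vehicle-treated controls, is reported for a strain bearing genetic alterations in DNA damage repair.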

[4] = NCI Yeast Anticancer Drug Screen. Data for the cln2 rad14 strain (AID 165);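 also: 0% = growth equal to vehicle treated cultures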; conditions: S. cerevisiae cln2 rad14 strain, at 50.0 µM, stronger effect = higher value
How it was run: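 Each compound was tested on cln2 rad14 yeast. Inhibition of growth was calculated against vehicle-exposed controls.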

[5] = NCI Yeast Anticancer Drug Screen. Data for the bub3 strain (AID 167); conditions: S. cerevisiae bub3 mutant strain, at 50.0 µM, stronger effect = higher value
How it was run: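 In this screen, a yeast mutant lacking normal mitotic checkpoint function is challenged with compound. Relative growth versus vehicle gives the inhibition value.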

[6] = NCI Yeast Anticancer Drug Screen. Data for the mlh1 rad18 strain (AID 175); conditions: S. cerevisiae mlh1 rad18 strain growth inhibition; at 50.0 µM; stronger effect = higher value
How it was run: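 Vehicle-treated cultures served as the reference for growth inhibition in a yeast strain carrying DNA damage repair alterations exposed to each compound.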

Measured: growth inhibition

O=NN(CC(=O)O)c1ccc2ccccc2c1
inactive: [1] 2.55% | [2] -7.3% | [3] 13.8% | [4] -39.5% | [5] -14.9% | [6] -2.85%

Cc1ccc(NC(=O)Nc2ccc(C)cc2)cc1
inactive: [1] 0.7% | [2] -14.9% | [3] -12.8% | [4] -9.25% | [5] -2.3% | [6] -18.1%

COC(=O)C(S)(NC(C)=O)C(C)C (stereo not drawn)
inactive: [1] 0.2% | [2] -10.5% | [3] -1.25% | [4] -30.4% | [5] -18.8% | [6] 16.1%

O=C1c2ccccc2C(=O)N1C1(C(=O)O)CCCC1
inactive: [1] -5.3% | [2] -7.6% | [3] -7.65% | [4] -27.1% | [5] -15.6% | [6] -10.4%

CNCCNc1ncc([N+](=O)[O-])s1
inactive: [1] -3.25% | [2] -9.1% | [3] -37.6% | [4] -25.1% | [5] -43% | [6] -32.5%

O=c1c2ncccc2cc2n1CCc1c-2[nH]c2ccccc12
inactive: [1] -15.3% | [2] -15.9% | [3] 6.3% | [4] -4.75% | [5] -1.1% | [6] -0.2%

FC(F)(F)c1cc(-c2ccc(C3Nc4ccccc4-n4cccc43)o2)cc(C(F)(F)F)c1 (stereo not drawn)
inactive: [1] 11.7% | [2] -23.4% | [3] 24.2% | [4] 6.65% | [5] 25.4% | [6] 30.3%

COc1ccc(N=C(C)c2c(O)n(-c3ccccc3)[nH]c2=O)cc1
active: [1] 98.8% | [2] 97.5% | [3] 99.2% | [4] 99.1% | [5] 98.8% | [6] 98.5%

C/C(COC(=O)c1cc(C)nc2ccccc12)=N\O
inactive: [1] -22.6% | [2] 17% | [3] -0.65% | [4] -20.8% | [5] 21.1% | [6] -11.6%

CCCOC(=O)Nc1cccc(Cl)c1
inactive: [1] 49.5% | [2] -8.7% | [3] 13.6% | [4] -9.95% | [5] -9.35% | [6] 12.4%

COCCCNc1ncnc2c1cnn2-c1ccc(Cl)cc1
inactive: [1] -1.3% | [2] -4.75% | [3] -0.25% | [4] 9.8% | [5] -9.45% | [6] -4.45%

C=CCOC(=O)CC
inactive: [1] 5.95% | [2] -13.2% | [3] -13% | [4] -6.05% | [5] -15.4% | [6] -10%

CC(=O)c1ccc(N=NN(C)C)cc1
inactive: [1] 0.2% | [2] 1% | [3] -2.65% | [4] -18.4% | [5] -21.9% | [6] -15.6%

Cc1cc(N=C2C=CC(=O)C=C2)ccc1O
inactive: [1] 40.5% | [2] 21.6% | [3] 30.4% | [4] 10.2% | [5] 15.9% | [6] 25.6%

Nc1n[n+]([O-])c2cc([N+](=O)[O-])ccc2[n+]1[O-]
inactive: [6] 68%
active: [1] 85.1% | [2] 87.9% | [3] 84.7% | [4] 79.7% | [5] 75.9%

C/C(=N\Nc1ccccc1)c1sc(-c2nc(C)c(/C(C)=N/Nc3ccccc3)s2)nc1C
inactive: [1] 24.3% | [2] -3.2% | [3] 14.3% | [4] -29% | [5] 17.6% | [6] 25.2%

N/C=N/OCc1ccccc1
inactive: [1] 10% | [2] 5.05% | [3] 9% | [4] 4.7% | [5] -3.75% | [6] 5.75%

CCCOC(=O)c1ccc(Cl)c(Cl)c1
inactive: [1] 10.6% | [2] 7.85% | [3] 2.5% | [4] -58.2% | [5] -6.15% | [6] 5.9%

CC1=C(C(=O)Nc2ccccc2)C(c2ccccc2)C(C(=O)Nc2ccccc2)=C(C)N1
inactive: [1] 4.2% | [2] 2.55% | [3] 14.5% | [4] 18.4% | [5] 0.55% | [6] 22.4%

CC(C)(C)CC(C)(C(=O)O)C(C)(C)C (stereo not drawn)
inactive: [1] 4% | [2] 9.25% | [3] -3.25% | [4] -12.6% | [5] 3.15% | [6] 14.7%

O=C(O)CNC(=O)CNC(=O)CNC(=O)CNC(=O)CNC(=O)OCc1ccccc1
inactive: [1] 38.2% | [2] -0.25% | [3] 15.2% | [4] 28.1% | [5] -0.95% | [6] 17.4%

O=C(CCC1CCCCC1)OC1CCCC1
inactive: [1] 12% | [2] -4.45% | [3] -2.7% | [4] -5.1% | [5] -2.3% | [6] 24.3%

COC(=O)NC1C(C)OC(OC2C/C=C(/C)C3C=CC4C(OC5CC(OC6CCC(OC7CC(O)C(OC8CCC(O)C(C)O8)C(C)O7)C(C)O6)C(OC(C)=O)C(C)O5)C(C)CC(C)C4C3(C)/C(O)=C3/C(=O)OC4(CC(C=O)=CC(O)C4/C=C\2C)C3=O)CC1(C)[N+](=O)[O-] (stereo not drawn)
inactive: [1] 21.1% | [2] 20.9% | [3] 22.2% | [4] 25.6% | [5] 22.9% | [6] -38%

CC(=O)CC(C)(C)N
inactive: [1] -0.1% | [2] -9.7% | [3] -1.4% | [4] -6.05% | [5] 3.1% | [6] -2.1%

O=S(=O)(O)c1ccc(N/N=C/c2ccccc2)cc1
inactive: [1] -9.45% | [2] 12.7% | [3] 12.1% | [4] 5.3% | [5] -10.2% | [6] 14.3%

CCN(CC)Cc1cc2[nH]c3c4ccc(Cl)cc4ncc3c2cc1OC
inactive: [1] 23.8% | [2] 11.8% | [3] -6.15% | [4] -2.65% | [5] -45.5% | [6] -42.6%

CCCN(Cc1ccccc1)CC(O)c1ccc(Cl)cc1 (stereo not drawn)
inactive: [1] 0.95% | [2] 3.5% | [3] 32.2% | [4] 2.95% | [5] 32.9% | [6] 20.1%

CCOC(=C[P+](c1ccccc1)(c1ccccc1)c1ccccc1)OCC
inactive: [1] -6.5% | [2] 20.8% | [3] 2.35% | [4] -9.5% | [5] -3.6% | [6] -36%

CCCCCCCCOC(=O)CO
inactive: [1] 23.8% | [2] -30.1% | [3] 17.8% | [4] 5.35% | [5] 3.1% | [6] 12.3%

CC1OS(=O)OC1C (stereo not drawn)
inactive: [1] -20.9% | [2] -23.6% | [3] -2.4% | [4] -21.7% | [5] -8.45% | [6] -0.4%

C1CSC(Sc2nc(SC3=NCCS3)nc(SC3=NCCS3)n2)=N1
inactive: [1] -22% | [2] -10.7% | [3] -10% | [4] -30.3% | [5] -31.2% | [6] -26.4%

NC(=O)N1CCCC1
inactive: [1] -1.65% | [2] 13.1% | [3] -3.7% | [4] 7.7% | [5] 9.45% | [6] 2.15%

COc1cc2ccc1OCc1cccc(n1)COc1ccc(cc1OC)C=NCCNCCN=C2
inactive: [1] -4.6% | [2] -22.8% | [3] -14.9% | [4] -21.8% | [5] -17.3% | [6] -17.4%

CC1(C)[C@H]2CC[C@@]1(C)C(=O)[C@H]2[N+](=O)[O-]
inactive: [1] 4.25% | [2] -20.2% | [3] -1.8% | [4] 7.85% | [5] -9.15% | [6] 8.75%

CCCC(=O)Nc1ccccc1OC
inactive: [1] 12.8% | [2] 12.7% | [3] 9.2% | [4] 11.9% | [5] 24.4% | [6] -0.75%

CC1CCCC2(C)CCC(=O)C=C12 (stereo not drawn)
inactive: [1] -2% | [2] 6.75% | [3] -12.5% | [4] -13.8% | [5] -1.95% | [6] -20.5%

CCOc1ccc(/C=C2\CCc3ccccc3C2=O)cc1
inactive: [1] 16.4% | [2] 16.6% | [3] 22.7% | [4] 20.9% | [5] 26.9% | [6] 21.6%

Nc1cn(Cc2ccccc2)c2nc(/C=C3/C=CC=CC3=O)c(O)n12
inactive: [1] 2.25% | [2] 1.75% | [3] -6.9% | [4] -5.45% | [5] 0.9% | [6] 8.85%
